“And” between values parts separate entries of the source, which are not always exact repeats. Equal entries are not always repeated. Hit rate of the full screen: of about 5,500 compounds, about 2,000 (36%) were called active. Not shown: some 18% with an inconclusive outcome. Cut-off read from the data, not from the text of the source: active = normalized growth mostly below about 0.91 (no sharp cut-off); inconclusive = no clear call, values can overlap the other calls; inactive = mostly above about 0.92. The list shows a part of the results. A structure can be active in one record and inactive in another.
Test: chemical genetic growth profiling, strain panel (AID 1159580);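 note: tested at 20 µM; growth read once vehicle control cultures reached saturation at 30 °C; 1 = growth at the plate median or of vehicle wells; lower values mean less growth of the strain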
Details: S. cerevisiae deletion strains, growth OD

Measured: normalized growth

O=c1c(O)c(-c2ccc(O)c(O)c2)oc2cc(O)cc(O)c12
0.542 (active) and 0.965 (inactive): locus YGR229C, strain SMI1, stronger effect = lower value
inactive: locus YAL013W, strain DEP1, stronger effect = lower value 0.973 and 0.979 | locus YAL030W, strain snc1, stronger effect = lower value 0.94 | locus YAL040C, strain CLN3, stronger effect = lower value 1.07 | locus YBR009C, strain hhf1, stronger effect = lower value 0.919 | locus YBR021W, strain FUR4, stronger effect = lower value 0.992 | locus YBR171W, strain sec66, stronger effect = lower value 0.997 | locus YBR229C, strain ROT2, stronger effect = lower value 0.993 | locus YCL029C, strain bik1, stronger effect = lower value 0.982 | locus YCL061C, strain MRC1 (second series), stronger effect = lower value 0.996 | locus YCR088W, strain abp1, stronger effect = lower value 0.993 | locus YDL005C, strain med2, stronger effect = lower value 0.992 | locus YDL035C, strain GPR1, stronger effect = lower value 0.906 | locus YDL040C, strain nat1, stronger effect = lower value 0.974 | locus YDL074C, strain BRE1, stronger effect = lower value 0.848 | locus YDL101C, strain DUN1, stronger effect = lower value 0.98 | locus YDL134C, strain PPH21, stronger effect = lower value 0.932 | locus YDL185W, strain tfp1, stronger effect = lower value 1.01 | locus YDL192W, strain arf1, stronger effect = lower value 0.958 | locus YDR001C, strain nth1, stronger effect = lower value 0.988 | locus YDR101C, strain arx1, stronger effect = lower value 1.02 | locus YDR137W, strain rgp1, stronger effect = lower value 0.897 | locus YDR150W, strain NUM1, stronger effect = lower value 0.978 | locus YDR159W, strain sac3, stronger effect = lower value 0.974 | locus YDR162C, strain NBP2, stronger effect = lower value 0.908 | locus YDR195W, strain ref2 1.04 | locus YDR318W, strain mcm21, stronger effect = lower value 0.967 | locus YDR363W, strain ESC2, stronger effect = lower value 1.01 | locus YDR388W, stronger effect = lower value 0.943 | locus YDR392W, strain spt3, stronger effect = lower value 0.781 | locus YDR502C, strain sam2, stronger effect = lower value 0.955 | locus YEL061C, strain CIN8 (second series), stronger effect = lower value 0.963 | locus YEL061C, strain CIN8, stronger effect = lower value 0.946 | locus YER002W, strain NOP16, stronger effect = lower value 1 | locus YER110C, stronger effect = lower value 1.04 | locus YER155C, strain BEM2 (second series), stronger effect = lower value 0.899 | locus YER155C, strain BEM2, stronger effect = lower value 1.02 | locus YER167W, strain BCK2, stronger effect = lower value 0.976 | locus YGL078C, strain dbp3, stronger effect = lower value 0.999 | locus YGL167C, strain pmr1, stronger effect = lower value 0.977 | locus YGL227W, strain vid30, stronger effect = lower value 1 | locus YGL240W, strain doc1, stronger effect = lower value 0.997 | locus YGL248W, strain PDE1, stronger effect = lower value 0.928 | locus YGR078C, strain PAC10, stronger effect = lower value 0.887 and 0.991 | locus YGR135W, strain pre9, stronger effect = lower value 0.91 | locus YGR252W, strain gcn5, stronger effect = lower value 0.804 | locus YHR030C, strain SLT2, stronger effect = lower value 0.951 and 0.997 | locus YHR079C, strain IRE1 (second series), stronger effect = lower value 1.02 | locus YHR079C, strain IRE1, stronger effect = lower value 0.981 | locus YHR094C, strain hxt1, stronger effect = lower value 1.04 | locus YHR129C, strain ARP1, stronger effect = lower value 0.926 | locus YHR200W, strain rpn10, stronger effect = lower value 0.941 | locus YIL066C, strain RNR3, stronger effect = lower value 0.882 | locus YIL073C, strain SPO22, stronger effect = lower value 0.854 | locus YIL125W, strain kgd1, stronger effect = lower value 1 | locus YIR030C, strain dcg1, stronger effect = lower value 1.03 | locus YJL092W, strain hpr5, stronger effect = lower value 0.955 | locus YJL115W, strain asf1, stronger effect = lower value 0.962 | locus YJL129C, strain trk1, stronger effect = lower value 0.913 | locus YJL134W, strain LCB3, stronger effect = lower value 0.988 | locus YJL154C, strain vps35, stronger effect = lower value 0.985 | locus YJL166W, strain qcr8, stronger effect = lower value 0.913 | locus YJL168C, strain set2, stronger effect = lower value 1.02 | locus YJL187C, strain SWE1 (second series), stronger effect = lower value 0.895 | locus YJR043C, strain POL32, stronger effect = lower value 0.905 | locus YJR066W, strain TOR1, stronger effect = lower value 0.931 | locus YJR075W, strain HOC1, stronger effect = lower value 0.982 and 0.99
active: locus YAL021C, strain ccr4, stronger effect = lower value 0.659 | locus YAL026C, strain drs2, stronger effect = lower value 0.782 | locus YBL061C, strain skt5, stronger effect = lower value 0.832 | locus YBR023C, strain chs3, stronger effect = lower value 0.778 | locus YBR231C, strain swc5, stronger effect = lower value 0.767 | locus YBR279W, strain paf1, stronger effect = lower value 0.848 | locus YCL011C, strain gbp2, stronger effect = lower value 0.847 | locus YCL016C, strain dcc1, stronger effect = lower value 0.877 | locus YCL069W, strain vba3, stronger effect = lower value 0.92 | locus YDR069C, strain doa4, stronger effect = lower value 0.728 | locus YDR297W, strain sur2, stronger effect = lower value 0.899 | locus YDR334W, strain swr1, stronger effect = lower value 0.855 | locus YDR335W, strain msn5, stronger effect = lower value 0.828 | locus YEL003W, strain gim4, stronger effect = lower value 0.879 | locus YEL037C, strain rad23, stronger effect = lower value 0.885 | locus YER015W, strain faa2, stronger effect = lower value 0.817 | locus YER016W, strain bim1, stronger effect = lower value 0.911 | locus YER111C, strain swi4, stronger effect = lower value 0.895 | locus YFR010W, strain ubp6, stronger effect = lower value 0.9 | locus YGL086W, strain mad1, stronger effect = lower value 0.915 | locus YGL173C, strain kem1, stronger effect = lower value 0.826 | locus YGL253W, strain hxk2, stronger effect = lower value 0.83 | locus YHR013C, strain ard1, stronger effect = lower value 0.796 | locus YHR027C, strain rpn1, stronger effect = lower value 0.807 | locus YHR142W, strain chs7, stronger effect = lower value 0.735 | locus YJL095W, strain BCK1 (second series), stronger effect = lower value 0.858 | locus YJL164C, strain tpk1, stronger effect = lower value 0.868
0.773 (active) and 0.993 (inactive): locus YJL095W, strain BCK1, stronger effect = lower value
